The test system of test [1] is Vero E6 infected with SARS-CoV-2. Put plainly: morphology score (similarity to uninfected cells); higher = more like uninfected cells. The settings on record: 24 h.
Test [2] shares this test system. Kind of test: SARS-CoV-2 infection rate relative to infected DMSO; higher = more infection, active = 60 or less. Particulars: 24 h.

For `CN1CCN(CCCN2c3ccccc3Sc3ccc(Cl)cc32)CC1` [prochlorperazine] (10 µM), the morphology score in test [1] stood at 0.742. Further, in test [2], the SARS-CoV-2 infection rate was 27.5% (active).
For the compound `CN1C2CCC1CC(OC(c1ccccc1)c1ccc(Cl)cc1)C2` (configuration not stated) (0.833333 µM), in test [1], the morphology score was 0.251. Also, the SARS-CoV-2 infection rate in test [2] was 98.5% (inactive).
For `Nc1n[nH]c2nc3ccccc3nc12` [CDK1-5-inhibitor] (10 µM), in that order: -0.113 and 112% (inactive).
Taken in the same sequence, the figures for `CN1CCCCC1Cn1cc(C(=O)c2cc([N+](=O)[O-])ccc2I)c2ccccc21` (configuration not stated) (10 µM) were 0.612 and 72.5% (inactive).
For `CN(C)CCN1C(=O)c2cccc3cc(NC(N)=O)cc(c23)C1=O` [unbs-5162] (10 µM), in that order: 0.115 and 102% (inactive).
As to `Cc1ccc2cc(-c3c(C)ccc(C(=O)c4c(-c5ccccc5)n(C)n(-c5ccccc5)c4=O)c3N)ccc2n1` (10 µM), in test [1], the morphology score stood at 0.0631. Further, the SARS-CoV-2 infection rate in test [2] is 76% (inactive).
For `O=C(c1ccccn1)c1cnn2c(-c3ccncc3)ccnc12` [ocinaplon] (10 µM), in that order: -0.0527 and 117% (inactive).
For `Cc1c(C(=O)NN2CCCCC2)nn(-c2ccc(Cl)cc2Cl)c1-c1ccc(I)cc1` (10 µM), the morphology score in test [1] turned out to be 0.254. Also, in test [2], the SARS-CoV-2 infection rate was 93% (inactive).
Consider `CN(C)CCOC(c1ccccc1)c1ccccc1.Cn1c(=O)c2[nH]c(Cl)nc2n(C)c1=O` [dimenhydrinate] (10 µM), for which the morphology score in test [1] was -0.0688. In test [2], the SARS-CoV-2 infection rate is 110% (inactive).
Turning to `O=C(O)CNC(=O)C1C(=O)N(C2CCCCC2)C(=O)N(C2CCCCC2)C1=O` [daprodustat] (10 µM), the morphology score in test [1] came out at 0.206. Further, in test [2], the SARS-CoV-2 infection rate is 81.5% (inactive).
For `O=[N+]([O-])O[C@@H]1CO[C@H]2[C@@H]1OC[C@@H]2O` [isosorbide-mononitrate] (10 µM), in that order: -0.103 and 110% (inactive).

The record behind these values is the supplement of paper PMC13380429.
